Source: PubChem BioAssay (The Scripps Research Institute Molecular Screening Center)
IDE cell inh = cellular human IDE inhibition; HEK cells, FAbetaB cleavage, fluorescence polarization; inhibition, % at 5.59 µM; 0.41% of 320,000 active; P14735;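 active means percent inhibition above the average of all tested compounds plus 3 SD, set per screening campaign, cut at about 16% in these data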;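 further: IDE supplied by intact live HEK cells; FP after avidin binding of uncleaved biotin substrate so inhibition keeps polarization high; 0% = DMSO wells and 100% = 60 µM reference IDE inhibitor Ii1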
PKA-R2B activ = activators of human PKA-R2B complex; PKA-R2B holoenzyme dissociation, Cy5-IP20 fluorescence polarization; R2B truncated from residue 108, S112A mutant; 0% DMSO only, 100% 113 µM cGMP; activation, % at 11.4 µM; 0.079% of 340,000 active;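 active means activation above a cutoff set at the mean over all compounds plus 3 SD, cut at about 18% in these data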;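 further: higher means more holoenzyme dissociation and a rise in polarization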
PKA-R1A activ = activates the PKA-R1A holoenzyme complex; P00514+P68181; PKA-R1A dissociation, Cy5-IP20 fluorescence polarization; scaled: DMSO 0%, 113 µM cGMP 100%; activation, % at 11.4 µM; 0.083% of 340,000 active;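 active means percent activation above the mean of all tested compounds plus 3 SD, cut at about 19% in these data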;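 further: higher means more PKAc released from R1A so a rise in polarization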
IDE act = boosts human insulin-degrading enzyme activity in HEK cells | P14735 | FAbeta-B cleavage, fluorescence polarization; 0% vehicle, 100% cell-free pure enzyme wells | activation, % at 5.96 µM | 0.073% of 340,000 active | AID 493087;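 active means activation above the mean of all tested compounds plus 3 SD, set per screening campaign, cut at about 17% in these data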
Rin1-Abl PPI inh = human Rin1-Abl interaction inhibition; TR-FRET Rin1/Abl binding, biochemical; inhibition, % at 7.35 µM; 0.4% of 360,000 active; AID 588664; in the data active means inhibition above about 5%, passing the limit was not always enough
E coli Lon inh = E. coli protease La inhibition. P0A9M0. purified E. coli Lon protease, fluorescence polarization. inhibition, % at 7.94 µM. 0.42% of 360,000 active; in the data active means inhibition above about 13%, passing the limit was not always enough;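 further: 0% = enzyme with probe and DMSO and 100% = no enzyme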
Target sequence (P0A9M0 whole entry, looked up): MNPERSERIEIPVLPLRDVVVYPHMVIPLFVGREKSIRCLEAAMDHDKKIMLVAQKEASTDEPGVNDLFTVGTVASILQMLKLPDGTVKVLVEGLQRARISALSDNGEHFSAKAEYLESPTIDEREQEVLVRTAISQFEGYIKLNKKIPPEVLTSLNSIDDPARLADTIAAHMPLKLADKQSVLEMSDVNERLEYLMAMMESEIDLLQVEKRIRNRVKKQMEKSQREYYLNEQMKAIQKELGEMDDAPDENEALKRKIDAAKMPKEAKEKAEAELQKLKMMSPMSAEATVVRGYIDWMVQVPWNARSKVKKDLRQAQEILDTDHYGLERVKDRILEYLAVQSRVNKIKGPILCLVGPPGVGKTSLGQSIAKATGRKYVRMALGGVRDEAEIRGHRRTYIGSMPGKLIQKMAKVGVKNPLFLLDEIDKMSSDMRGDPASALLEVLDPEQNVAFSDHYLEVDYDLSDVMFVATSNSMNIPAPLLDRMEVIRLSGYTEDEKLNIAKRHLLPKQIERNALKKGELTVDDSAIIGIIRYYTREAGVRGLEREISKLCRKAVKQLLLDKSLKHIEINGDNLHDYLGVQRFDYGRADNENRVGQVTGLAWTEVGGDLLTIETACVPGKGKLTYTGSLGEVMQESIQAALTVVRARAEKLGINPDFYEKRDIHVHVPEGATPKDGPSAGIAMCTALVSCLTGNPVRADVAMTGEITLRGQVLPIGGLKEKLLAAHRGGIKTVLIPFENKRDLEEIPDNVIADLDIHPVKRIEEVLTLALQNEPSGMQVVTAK
Starred values were filed as active, the others as inactive; i = inactive; . = no result shown; + = active, no number. Hits are enriched below; roughly 1.3% of the tested compounds scored in any of these assays.

SMILES	IDE cell inh	PKA-R2B activ	PKA-R1A activ	IDE act	Rin1-Abl PPI inh	E coli Lon inh
CCc1nc(SCc2cc(=O)[nH]c3ccccc23)c2c(C)c(C)sc2n1	.	-2	9	-3	0	3
CCOC(=O)N1CCN(C(=O)CSCc2ccc(C)cc2)CC1	-1	-6	-1	4	6.1*	-2
CNC(=O)CN1C(=O)NC2(CCc3ccccc32)C1=O (stereo unspecified)	4	2	-4	-1	-3	3
COC(=O)C1C(=O)C=C(Nc2ccc(F)cc2F)CC1c1ccc(OC)cc1 (stereo unspecified)	3	-2	-11	1	0	-3
Cc1ccc(N2C3=C(C(=O)CC(C)(C)C3)C(c3cn(C)nc3C)C3=C2CC(C)(C)CC3=O)cc1	-4	-8	8	-4	-14	80*
Oc1c(C=Nc2cccc3cccnc23)sc2ccccc12	49*	.	.	.	.	.
C=CCNC(=O)c1ccc2nc(Cc3ccc(OC)cc3)oc2c1	10	-7	-12	2	2	1
Cc1cc2c(N=O)c(NO)ccc2[nH]1	0	-4	-9	8	12*	8
CC1=[N+](C)c2c(ccc3cccnc23)C1(C)C	.	31*	24*	-2	1	-34
CCN(c1ccccc1)S(=O)(=O)c1ccc(N2CCN(c3ccc(OC)cc3)CC2)nc1	0	-6	-10	26*	0	4
CCN(CC)CCNc1ncnc2c1sc1nc(N3CCOCC3)c3c(c12)CC(C)(C)SC3	5	3	-1	-8	18*	-2
CCOc1ccc(-c2cc(C(=O)NN)[nH]n2)cc1	4	-6	2	-2	-2	6
CCOC(=O)c1c(CSC(=N)N)n(-c2ccc(C)cc2)c2cc(Br)c(OC(C)=O)cc12	2	13	1	18*	2	0
COc1cccc2c1C(=O)c1c(O)c3c(c(O)c1C2=O)C[C@@](O)(C(=O)CO)C[C@@H]3O[C@H]1C[C@H](N)[C@@H](O)[C@H](C)O1	2	-13	-29	-9	-18	+
C#CCOCCOCCOCCNc1nc(N2CCN(C(=O)CCCCCCCCCCNC(=O)[C@H](CO)n3cc(CCCSC)nn3)CC2)nc(N2CCN(C(=O)CCCCCCCCCCNC(=O)[C@H](CO)n3cc(CCCSC)nn3)CC2)n1	8	-13	7	9	10	12
O=C1CCCC2=C1C(c1ccc(Br)cc1)c1c([nH]c(=S)[nH]c1=O)N2 (stereo unspecified)	12	-6	-13	-16	0	4
O=C(NCC(c1ccco1)N1CCc2ccccc2C1)c1c(F)cccc1F (stereo unspecified)	3	-12	-13	1	-2	1
C#CCOCCOCCOCCNc1nc(N2CCN(C(=O)CCCCCCCCCCNC(=O)[C@H](CCCCN)n3cc(CCCC(=O)O)nn3)CC2)nc(N2CCN(C(=O)CCCCCCCCCCNC(=O)[C@H](CCCN=C(N)N)n3cc(C[C@@H](C)CC)nn3)CC2)n1	5	-8	-5	26*	6	-1
CC(=O)N1CC[n+]2c(-c3ccc(Cl)cc3Cl)csc21	17*	2	-2	-6	1	-6
COC(=O)c1ccc(CN2C(=O)C(C)ON=C2c2ncccc2C)o1 (stereo unspecified)	.	.	.	.	0	-4
COc1cccc(C(=O)C2CCCN(C(=O)c3ccccn3)C2)c1 (stereo unspecified)	-5	-5	6	4	5	-5
COc1ccc2c(c1)[nH]c1c(N3CCSCC3)ncnc12	14	-2	-5	-8	0	7
O=C(O)c1ccccc1NC(=O)C1CCN(S(=O)(=O)c2cccc3nsnc23)CC1	-22	-5	-18	32*	3	-2
CC1CCN(C(=O)COc2coc(CN3CCc4ccccc43)cc2=O)CC1	-4	-5	0	2	3	2
O=C1OC(Cc2ccccn2)C(O)=C1C1=NCCCCN1 (stereo unspecified)	-1	-6	1	4	-1	9
SMILES	IDE cell inh	PKA-R2B activ	PKA-R1A activ	IDE act	Rin1-Abl PPI inh	E coli Lon inh
Cc1sc(NC(=O)c2ccco2)c(C(Nc2ccccn2)c2ccccc2)c1C (stereo unspecified)	1	6	0	6	-1	-12
O=C(Nc1ccc(OC(F)(F)C(F)F)c(NC(=O)c2ccc(F)cc2)c1)c1ccc(F)cc1	-3	4	5	2	-3	-1
CC(=O)N1CCc2ccc([N+](=O)[O-])cc21	.	-6	-1	0	1	-8
COc1cccc(/C=C/C(=O)OCC(=O)Nc2ccc(Cl)cn2)c1	-4	-1	2	0	-2	14*
O=C1CC2(CCCC2)CC(=O)N1c1ccccc1	-1	0	-10	30*	-1	-6
COc1ccc(NC(=O)CSc2nnc3n2CCCCC3)cc1	1	-8	0	-6	1	3
CCN1CCN(c2c(/C=C3\SC(=S)N(Cc4ccco4)C3=O)c(C)c(C#N)c(=O)n2C)CC1	66*	-6	-1	-62	1	i
C#CCOCCOCCOCCNc1nc(N2CCN(C(=O)CCCCCCCCCCNC(=O)Cn3cc(C[C@@H](C)O)nn3)CC2)nc(N2CCN(C(=O)CCCCCCCCCCNC(=O)[C@H](CCCCN)n3cc(C[C@@H](C)CC)nn3)CC2)n1	-4	-5	-2	30*	6	3
O=C(c1ccco1)N1CCN(c2ncnc3c2[nH]c2ccc(Cl)cc23)CC1	67*	.	.	.	.	.
N#Cc1c(NC(=O)c2ccc(Br)o2)n(-c2ccccc2)c2nc3ccccc3nc12	0	3	-9	-12	7.7*	-42
Cc1cc(O)c2c(c1O)C(=O)[C@]13C(=C2O)C(=O)[C@@H]2[C@@H](O)[C@H]1[C@@H]1[C@H](O)[C@H]3C(=O)C3=C(O)c4c(O)cc(C)c(O)c4C(=O)[C@]312	9	5	7	1	12	27*
CCN1CCN(CCNC(=O)c2ccc(/C=C3/Sc4ccccc4N(Cc4cccc(Cl)c4)C3=O)cc2)CC1	6	-6	1	38*	0	-3
